# Assay results: paper PMC11006913
# Assays:
# Test in all cases: PBM; 200 nM protein, PBS
# Conditions in all cases: dsDNA, one strand shown
# HOXB4 [1] = target: HOXB4 (Homo sapiens, UniProt P17483 148-234)
# HOXA4 [2] = target: HOXA4 (Homo sapiens, UniProt Q00056 201-287, W262R)
# HOXA2 [3] = target: HOXA2 (Homo sapiens, UniProt O43364 129-215, R185T)
# HOXA4 [4] = target: HOXA4 (Homo sapiens, UniProt Q00056 201-287, R217L)
# HOXB4 [5] = target: HOXB4 (Homo sapiens, UniProt P17483 148-234, V174I)
# HOXA2 [6] = target: HOXA2 (Homo sapiens, UniProt O43364 129-215, R185K)
# HOXA4 [7] = target: HOXA4 (Homo sapiens, UniProt Q00056 201-287)
# HOXA2 [8] = target: HOXA2 (Homo sapiens, UniProt O43364 129-215, Y150S)
# HOXA4 [9] = target: HOXA4 (Homo sapiens, UniProt Q00056 201-287, W262F)
# HOXA2 [10] = target: HOXA2 (Homo sapiens, UniProt O43364 129-215)
# HOXA7 [11] = target: HOXA7 (Homo sapiens, UniProt P31268 116-202)
# HOXA7 [12] = target: HOXA7 (Homo sapiens, UniProt P31268 116-202, W177C)
# VAX1 [13] = target: VAX1 (Homo sapiens, UniProt Q5SQQ9 86-172)
# VAX1 [14] = target: VAX1 (Homo sapiens, UniProt Q5SQQ9 86-172, T142I)
# VAX1 [15] = target: VAX1 (Homo sapiens, UniProt Q5SQQ9 86-172, K157R)
# HOXB6 [16] = target: HOXB6 (Homo sapiens, UniProt P17509 132-218, K202E)
# HOXB6 [17] = target: HOXB6 (Homo sapiens, UniProt P17509 132-218)
# HOXB6 (Homo sapiens, UniProt P17509 132-218), sequence (P17509 132-218): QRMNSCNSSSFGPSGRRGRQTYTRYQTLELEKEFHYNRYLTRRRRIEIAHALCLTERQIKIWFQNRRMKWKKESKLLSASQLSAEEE
# HOXA4 (Homo sapiens, UniProt Q00056 201-287, W262R), sequence (Q00056 201-287 W262R): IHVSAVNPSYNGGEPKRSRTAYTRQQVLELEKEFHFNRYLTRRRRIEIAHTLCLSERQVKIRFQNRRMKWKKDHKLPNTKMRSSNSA
# HOXA2 (Homo sapiens, UniProt O43364 129-215, R185K), sequence (O43364 129-215 R185K): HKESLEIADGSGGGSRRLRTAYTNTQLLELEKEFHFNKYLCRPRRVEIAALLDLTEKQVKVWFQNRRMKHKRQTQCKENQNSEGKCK
# HOXB4 (Homo sapiens, UniProt P17483 148-234, V174I), sequence (P17483 148-234 V174I): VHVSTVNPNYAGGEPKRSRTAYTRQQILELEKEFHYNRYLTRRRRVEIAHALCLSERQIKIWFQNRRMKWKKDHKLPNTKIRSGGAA
# HOXA4 (Homo sapiens, UniProt Q00056 201-287, W262F), sequence (Q00056 201-287 W262F): as the sequence (Q00056 201-287 W262R) above, with R62F counted along it
# HOXA2 (Homo sapiens, UniProt O43364 129-215, R185T), sequence (O43364 129-215 R185T): as the sequence (O43364 129-215 R185K) above, with K57T counted along it
# HOXA7 (Homo sapiens, UniProt P31268 116-202), sequence (P31268 116-202): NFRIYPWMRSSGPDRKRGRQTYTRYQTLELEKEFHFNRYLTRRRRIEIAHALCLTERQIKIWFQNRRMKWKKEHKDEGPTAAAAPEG
# HOXB6 (Homo sapiens, UniProt P17509 132-218, K202E), sequence (P17509 132-218 K202E): as the sequence (P17509 132-218) above, with K71E counted along it
# HOXA2 (Homo sapiens, UniProt O43364 129-215), sequence (O43364 129-215): as the sequence (O43364 129-215 R185K) above, with K57R counted along it
# HOXA4 (Homo sapiens, UniProt Q00056 201-287, R217L), sequence (Q00056 201-287 R217L): as the sequence (Q00056 201-287 W262R) above, with R17L, R62W counted along it
# HOXA4 (Homo sapiens, UniProt Q00056 201-287), sequence (Q00056 201-287): as the sequence (Q00056 201-287 W262R) above, with R62W counted along it
# HOXB4 (Homo sapiens, UniProt P17483 148-234), sequence (P17483 148-234): as the sequence (P17483 148-234 V174I) above, with I27V counted along it
# HOXA7 (Homo sapiens, UniProt P31268 116-202, W177C), sequence (P31268 116-202 W177C): as the sequence (P31268 116-202) above, with W62C counted along it
# HOXA2 (Homo sapiens, UniProt O43364 129-215, Y150S), sequence (O43364 129-215 Y150S): as the sequence (O43364 129-215 R185K) above, with Y22S, K57R counted along it
# VAX1 (Homo sapiens, UniProt Q5SQQ9 86-172, K157R), sequence (Q5SQQ9 86-172 K157R): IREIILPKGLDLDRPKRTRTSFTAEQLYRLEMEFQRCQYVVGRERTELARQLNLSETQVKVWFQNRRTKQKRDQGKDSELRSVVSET
# VAX1 (Homo sapiens, UniProt Q5SQQ9 86-172), sequence (Q5SQQ9 86-172): as the sequence (Q5SQQ9 86-172 K157R) above, with R72K counted along it
# VAX1 (Homo sapiens, UniProt Q5SQQ9 86-172, T142I), sequence (Q5SQQ9 86-172 T142I): as the sequence (Q5SQQ9 86-172 K157R) above, with T57I, R72K counted along it
sequence,measurement,setting,value
TATAATGA,binding signal,HOXB4 [1],"13 upbm affinity estimate (log intensity, higher = more binding, comparable within an allelic series)"
same,binding signal,HOXA4 [2],"10.5 upbm affinity estimate (log intensity, higher = more binding, comparable within an allelic series)"
same,binding signal,HOXA2 [3],"12 upbm affinity estimate (log intensity, higher = more binding, comparable within an allelic series)"
same,binding signal,HOXA4 [4],"11.9 upbm affinity estimate (log intensity, higher = more binding, comparable within an allelic series)"
same,binding signal,HOXB4 [5],"13.5 upbm affinity estimate (log intensity, higher = more binding, comparable within an allelic series)"
same,binding signal,HOXA2 [6],"12.8 upbm affinity estimate (log intensity, higher = more binding, comparable within an allelic series)"
same,binding signal,HOXA4 [7],"13.6 upbm affinity estimate (log intensity, higher = more binding, comparable within an allelic series)"
same,binding signal,HOXA2 [8],"10.9 upbm affinity estimate (log intensity, higher = more binding, comparable within an allelic series)"
same,binding signal,HOXA4 [9],"11.2 upbm affinity estimate (log intensity, higher = more binding, comparable within an allelic series)"
same,binding signal,HOXA2 [10],"12.1 upbm affinity estimate (log intensity, higher = more binding, comparable within an allelic series)"
CGGCAGAG,binding signal,HOXB4 [1],"7.39 upbm affinity estimate (log intensity, higher = more binding, comparable within an allelic series)"
same,binding signal,HOXA7 [11],"8.53 upbm affinity estimate (log intensity, higher = more binding, comparable within an allelic series)"
same,binding signal,HOXB4 [5],"7.51 upbm affinity estimate (log intensity, higher = more binding, comparable within an allelic series)"
same,binding signal,HOXA7 [12],"8.39 upbm affinity estimate (log intensity, higher = more binding, comparable within an allelic series)"
TTAATGAA,binding signal,HOXB4 [1],"13 upbm affinity estimate (log intensity, higher = more binding, comparable within an allelic series)"
same,binding signal,HOXA4 [2],"10.7 upbm affinity estimate (log intensity, higher = more binding, comparable within an allelic series)"
same,binding signal,HOXA2 [3],"12 upbm affinity estimate (log intensity, higher = more binding, comparable within an allelic series)"
same,binding signal,HOXA4 [4],"12.2 upbm affinity estimate (log intensity, higher = more binding, comparable within an allelic series)"
same,binding signal,HOXB4 [5],"13.7 upbm affinity estimate (log intensity, higher = more binding, comparable within an allelic series)"
same,binding signal,HOXA2 [6],"12.9 upbm affinity estimate (log intensity, higher = more binding, comparable within an allelic series)"
same,binding signal,HOXA4 [7],"13.8 upbm affinity estimate (log intensity, higher = more binding, comparable within an allelic series)"
same,binding signal,VAX1 [13],"12.7 upbm affinity estimate (log intensity, higher = more binding, comparable within an allelic series)"
same,binding signal,VAX1 [14],"12.4 upbm affinity estimate (log intensity, higher = more binding, comparable within an allelic series)"
same,binding signal,HOXA2 [8],"10.8 upbm affinity estimate (log intensity, higher = more binding, comparable within an allelic series)"
same,binding signal,HOXA4 [9],"11.8 upbm affinity estimate (log intensity, higher = more binding, comparable within an allelic series)"
same,binding signal,HOXA2 [10],"12.1 upbm affinity estimate (log intensity, higher = more binding, comparable within an allelic series)"
same,binding signal,VAX1 [15],"12.4 upbm affinity estimate (log intensity, higher = more binding, comparable within an allelic series)"
CTGGCGGC,binding signal,HOXB4 [1],"7.3 upbm affinity estimate (log intensity, higher = more binding, comparable within an allelic series)"
same,binding signal,HOXA4 [2],"9.71 upbm affinity estimate (log intensity, higher = more binding, comparable within an allelic series)"
same,binding signal,HOXA7 [11],"8.57 upbm affinity estimate (log intensity, higher = more binding, comparable within an allelic series)"
same,binding signal,HOXA2 [3],"7.15 upbm affinity estimate (log intensity, higher = more binding, comparable within an allelic series)"
same,binding signal,HOXA4 [4],"9.74 upbm affinity estimate (log intensity, higher = more binding, comparable within an allelic series)"
same,binding signal,HOXB4 [5],"7.49 upbm affinity estimate (log intensity, higher = more binding, comparable within an allelic series)"
same,binding signal,HOXA2 [6],"10.3 upbm affinity estimate (log intensity, higher = more binding, comparable within an allelic series)"
same,binding signal,HOXA4 [7],"9.58 upbm affinity estimate (log intensity, higher = more binding, comparable within an allelic series)"
same,binding signal,HOXA2 [8],"10.5 upbm affinity estimate (log intensity, higher = more binding, comparable within an allelic series)"
same,binding signal,HOXA7 [12],"8.35 upbm affinity estimate (log intensity, higher = more binding, comparable within an allelic series)"
same,binding signal,HOXA4 [9],"9.86 upbm affinity estimate (log intensity, higher = more binding, comparable within an allelic series)"
same,binding signal,HOXA2 [10],"7.36 upbm affinity estimate (log intensity, higher = more binding, comparable within an allelic series)"
GTTCATTA,binding signal,HOXB4 [1],"13 upbm affinity estimate (log intensity, higher = more binding, comparable within an allelic series)"
same,binding signal,HOXA7 [11],"10.2 upbm affinity estimate (log intensity, higher = more binding, comparable within an allelic series)"
same,binding signal,HOXB4 [5],"13.6 upbm affinity estimate (log intensity, higher = more binding, comparable within an allelic series)"
same,binding signal,HOXA7 [12],"8.87 upbm affinity estimate (log intensity, higher = more binding, comparable within an allelic series)"
CGGGGGTC,binding signal,HOXB4 [1],"7.85 upbm affinity estimate (log intensity, higher = more binding, comparable within an allelic series)"
same,binding signal,HOXB6 [16],"8.98 upbm affinity estimate (log intensity, higher = more binding, comparable within an allelic series)"
same,binding signal,HOXB4 [5],"7.45 upbm affinity estimate (log intensity, higher = more binding, comparable within an allelic series)"
same,binding signal,HOXB6 [17],"9.04 upbm affinity estimate (log intensity, higher = more binding, comparable within an allelic series)"
ATTAATCA,binding signal,HOXB4 [1],"13.2 upbm affinity estimate (log intensity, higher = more binding, comparable within an allelic series)"
same,binding signal,HOXA4 [2],"10.6 upbm affinity estimate (log intensity, higher = more binding, comparable within an allelic series)"
same,binding signal,HOXB6 [16],"9.98 upbm affinity estimate (log intensity, higher = more binding, comparable within an allelic series)"
same,binding signal,HOXA2 [3],"12.6 upbm affinity estimate (log intensity, higher = more binding, comparable within an allelic series)"
same,binding signal,HOXA4 [4],"12.1 upbm affinity estimate (log intensity, higher = more binding, comparable within an allelic series)"
same,binding signal,HOXB4 [5],"13.9 upbm affinity estimate (log intensity, higher = more binding, comparable within an allelic series)"
same,binding signal,HOXA2 [6],"13.3 upbm affinity estimate (log intensity, higher = more binding, comparable within an allelic series)"
same,binding signal,HOXA4 [7],"13.6 upbm affinity estimate (log intensity, higher = more binding, comparable within an allelic series)"
same,binding signal,HOXA4 [9],"11.4 upbm affinity estimate (log intensity, higher = more binding, comparable within an allelic series)"
GATAATGA,binding signal,HOXB4 [1],"13.1 upbm affinity estimate (log intensity, higher = more binding, comparable within an allelic series)"
same,binding signal,HOXA4 [2],"10.7 upbm affinity estimate (log intensity, higher = more binding, comparable within an allelic series)"
same,binding signal,HOXA2 [3],"12.6 upbm affinity estimate (log intensity, higher = more binding, comparable within an allelic series)"
same,binding signal,HOXA4 [4],"12.3 upbm affinity estimate (log intensity, higher = more binding, comparable within an allelic series)"
same,binding signal,HOXB4 [5],"13.7 upbm affinity estimate (log intensity, higher = more binding, comparable within an allelic series)"
same,binding signal,HOXA2 [6],"13.3 upbm affinity estimate (log intensity, higher = more binding, comparable within an allelic series)"
same,binding signal,HOXA4 [7],"13.9 upbm affinity estimate (log intensity, higher = more binding, comparable within an allelic series)"
same,binding signal,VAX1 [13],"12.9 upbm affinity estimate (log intensity, higher = more binding, comparable within an allelic series)"
same,binding signal,VAX1 [14],"12.7 upbm affinity estimate (log intensity, higher = more binding, comparable within an allelic series)"
same,binding signal,HOXA2 [8],"10.9 upbm affinity estimate (log intensity, higher = more binding, comparable within an allelic series)"
same,binding signal,HOXA4 [9],"11.6 upbm affinity estimate (log intensity, higher = more binding, comparable within an allelic series)"
same,binding signal,HOXA2 [10],"12.3 upbm affinity estimate (log intensity, higher = more binding, comparable within an allelic series)"
same,binding signal,VAX1 [15],"12.5 upbm affinity estimate (log intensity, higher = more binding, comparable within an allelic series)"
CGAGGCAC,binding signal,HOXB4 [1],"7.73 upbm affinity estimate (log intensity, higher = more binding, comparable within an allelic series)"
same,binding signal,HOXB4 [5],"7.43 upbm affinity estimate (log intensity, higher = more binding, comparable within an allelic series)"
CATAATGA,binding signal,HOXB4 [1],"13 upbm affinity estimate (log intensity, higher = more binding, comparable within an allelic series)"
same,binding signal,HOXA4 [2],"10.6 upbm affinity estimate (log intensity, higher = more binding, comparable within an allelic series)"
same,binding signal,HOXA2 [3],"12 upbm affinity estimate (log intensity, higher = more binding, comparable within an allelic series)"
same,binding signal,HOXA4 [4],"11.9 upbm affinity estimate (log intensity, higher = more binding, comparable within an allelic series)"
same,binding signal,HOXB4 [5],"13.5 upbm affinity estimate (log intensity, higher = more binding, comparable within an allelic series)"
same,binding signal,HOXA2 [6],"13.1 upbm affinity estimate (log intensity, higher = more binding, comparable within an allelic series)"
same,binding signal,HOXA4 [7],"13.6 upbm affinity estimate (log intensity, higher = more binding, comparable within an allelic series)"
same,binding signal,HOXA2 [8],"11 upbm affinity estimate (log intensity, higher = more binding, comparable within an allelic series)"
same,binding signal,HOXA4 [9],"11.3 upbm affinity estimate (log intensity, higher = more binding, comparable within an allelic series)"
same,binding signal,HOXA2 [10],"12.1 upbm affinity estimate (log intensity, higher = more binding, comparable within an allelic series)"
ACCTCTCG,binding signal,HOXB4 [1],"7.54 upbm affinity estimate (log intensity, higher = more binding, comparable within an allelic series)"
same,binding signal,HOXA4 [2],"9.8 upbm affinity estimate (log intensity, higher = more binding, comparable within an allelic series)"
same,binding signal,HOXA4 [4],"9.73 upbm affinity estimate (log intensity, higher = more binding, comparable within an allelic series)"
same,binding signal,HOXB4 [5],"7.48 upbm affinity estimate (log intensity, higher = more binding, comparable within an allelic series)"
same,binding signal,HOXA4 [7],"9.69 upbm affinity estimate (log intensity, higher = more binding, comparable within an allelic series)"
same,binding signal,HOXA4 [9],"9.82 upbm affinity estimate (log intensity, higher = more binding, comparable within an allelic series)"
CCAGGCAG,binding signal,HOXB4 [1],"7.62 upbm affinity estimate (log intensity, higher = more binding, comparable within an allelic series)"
same,binding signal,HOXA4 [2],"9.9 upbm affinity estimate (log intensity, higher = more binding, comparable within an allelic series)"
same,binding signal,HOXB6 [16],"9.02 upbm affinity estimate (log intensity, higher = more binding, comparable within an allelic series)"
same,binding signal,HOXA4 [4],"9.88 upbm affinity estimate (log intensity, higher = more binding, comparable within an allelic series)"
same,binding signal,HOXB4 [5],"7.62 upbm affinity estimate (log intensity, higher = more binding, comparable within an allelic series)"
same,binding signal,HOXA4 [7],"9.85 upbm affinity estimate (log intensity, higher = more binding, comparable within an allelic series)"
same,binding signal,HOXA4 [9],"9.95 upbm affinity estimate (log intensity, higher = more binding, comparable within an allelic series)"
same,binding signal,HOXB6 [17],"9.1 upbm affinity estimate (log intensity, higher = more binding, comparable within an allelic series)"
CCTGCCCC,binding signal,HOXB4 [1],"7.51 upbm affinity estimate (log intensity, higher = more binding, comparable within an allelic series)"
same,binding signal,HOXB4 [5],"7.65 upbm affinity estimate (log intensity, higher = more binding, comparable within an allelic series)"
AATCAAGG,binding signal,HOXB4 [1],"10.3 upbm affinity estimate (log intensity, higher = more binding, comparable within an allelic series)"
same,binding signal,HOXB4 [5],"10.5 upbm affinity estimate (log intensity, higher = more binding, comparable within an allelic series)"
GCTGCGCC,binding signal,HOXB4 [1],"7.58 upbm affinity estimate (log intensity, higher = more binding, comparable within an allelic series)"
same,binding signal,HOXB4 [5],"7.62 upbm affinity estimate (log intensity, higher = more binding, comparable within an allelic series)"
CTAGGCAG,binding signal,HOXB4 [1],"8.13 upbm affinity estimate (log intensity, higher = more binding, comparable within an allelic series)"
same,binding signal,HOXB4 [5],"7.88 upbm affinity estimate (log intensity, higher = more binding, comparable within an allelic series)"
